In PMC11006913:
Substitutions are numbered along the chain they refer to.

Key:
Assay in all cases: PBM; 200 nM protein, PBS
Settings in all cases: dsDNA, one strand shown
SHOX [1] = biological target: SHOX (Homo sapiens, UniProt O15266 103-189)
PRRX1 [2] = biological target: PRRX1 (Homo sapiens, UniProt P54821 80-166, F113S)
SHOX [3] = biological target: SHOX (Homo sapiens, UniProt O15266 103-189, R173C)
PRRX1 [4] = biological target: PRRX1 (Homo sapiens, UniProt P54821 80-166)
PAX4 [5] = biological target: T1, PAX4 (Homo sapiens, UniProt O43316 9-242, R200K)
T1 sequence: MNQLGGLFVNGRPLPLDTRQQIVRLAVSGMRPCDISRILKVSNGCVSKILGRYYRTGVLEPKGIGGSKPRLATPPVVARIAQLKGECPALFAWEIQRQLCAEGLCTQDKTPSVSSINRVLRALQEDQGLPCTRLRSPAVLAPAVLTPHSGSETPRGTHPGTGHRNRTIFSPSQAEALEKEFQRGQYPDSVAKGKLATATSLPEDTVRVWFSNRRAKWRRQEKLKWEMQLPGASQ

PAX4 [6] = biological target: T2, PAX4 (Homo sapiens, UniProt O43316 9-242)
T2 sequence: T1 sequence with K192R

ALX1 [7] = biological target: ALX1 (Homo sapiens, UniProt Q15699 118-204, L144V)
Sequence of ALX1 (Homo sapiens, UniProt Q15699 118-204, L144V) (Q15699 118-204 L144V): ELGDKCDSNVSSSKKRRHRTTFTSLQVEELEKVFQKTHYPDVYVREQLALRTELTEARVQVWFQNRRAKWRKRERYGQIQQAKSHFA

PAX4 [8] = biological target: T3, PAX4 (Homo sapiens, UniProt O43316 9-242, R200Q)
T3 sequence: T1 sequence with K192Q

ALX1 [9] = biological target: ALX1 (Homo sapiens, UniProt Q15699 118-204, L144R)
Sequence of ALX1 (Homo sapiens, UniProt Q15699 118-204, L144R) (Q15699 118-204 L144R): as the sequence (Q15699 118-204 L144V) above, with V27R counted along it

PAX4 [10] = biological target: T4, PAX4 (Homo sapiens, UniProt O43316 9-242, F177V)
T4 sequence: T1 sequence with F169V, K192R

PAX4 [11] = biological target: T5, PAX4 (Homo sapiens, UniProt O43316 9-242, F177Y)
T5 sequence: T1 sequence with F169Y, K192R

PAX4 [12] = biological target: T6, PAX4 (Homo sapiens, UniProt O43316 9-242, R227W)
T6 sequence: T1 sequence with K192R, R219W

ALX1 [13] = biological target: ALX1 (Homo sapiens, UniProt Q15699 118-204)
Sequence of ALX1 (Homo sapiens, UniProt Q15699 118-204) (Q15699 118-204): as the sequence (Q15699 118-204 L144V) above, with V27L counted along it

MSX2 [14] = biological target: MSX2 (Homo sapiens, UniProt P35548 130-214, R199I)
Sequence of MSX2 (Homo sapiens, UniProt P35548 130-214, R199I) (P35548 130-214 R199I): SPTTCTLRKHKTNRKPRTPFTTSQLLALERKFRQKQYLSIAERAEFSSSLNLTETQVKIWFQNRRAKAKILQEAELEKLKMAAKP

MSX2 [15] = biological target: MSX2 (Homo sapiens, UniProt P35548 130-214)
Sequence of MSX2 (Homo sapiens, UniProt P35548 130-214) (P35548 130-214): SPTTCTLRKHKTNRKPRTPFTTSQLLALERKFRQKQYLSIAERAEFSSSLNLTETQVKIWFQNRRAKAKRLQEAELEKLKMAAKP

MSX2 [16] = biological target: MSX2 (Homo sapiens, UniProt P35548 130-214, F161Y)
Sequence of MSX2 (Homo sapiens, UniProt P35548 130-214, F161Y) (P35548 130-214 F161Y): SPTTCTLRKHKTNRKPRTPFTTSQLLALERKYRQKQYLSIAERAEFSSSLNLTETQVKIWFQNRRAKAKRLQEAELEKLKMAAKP

ALX3 [17] = biological target: ALX3 (Homo sapiens, UniProt O95076 139-225, N203Q)
Sequence of ALX3 (Homo sapiens, UniProt O95076 139-225, N203Q) (O95076 139-225 N203Q): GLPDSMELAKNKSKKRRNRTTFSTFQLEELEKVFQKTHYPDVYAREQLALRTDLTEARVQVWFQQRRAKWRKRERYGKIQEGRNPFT

ALX3 [18] = biological target: ALX3 (Homo sapiens, UniProt O95076 139-225)
Sequence of ALX3 (Homo sapiens, UniProt O95076 139-225) (O95076 139-225): as the sequence (O95076 139-225 N203Q) above, with Q65N counted along it

ALX3 [19] = biological target: ALX3 (Homo sapiens, UniProt O95076 139-225, L168Q)
Sequence of ALX3 (Homo sapiens, UniProt O95076 139-225, L168Q) (O95076 139-225 L168Q): as the sequence (O95076 139-225 N203Q) above, with L30Q, Q65N counted along it

ALX3 [20] = biological target: ALX3 (Homo sapiens, UniProt O95076 139-225, L168V)
Sequence of ALX3 (Homo sapiens, UniProt O95076 139-225, L168V) (O95076 139-225 L168V): as the sequence (O95076 139-225 N203Q) above, with L30V, Q65N counted along it

ALX3 [21] = biological target: ALX3 (Homo sapiens, UniProt O95076 139-225, N203S)
Sequence of ALX3 (Homo sapiens, UniProt O95076 139-225, N203S) (O95076 139-225 N203S): as the sequence (O95076 139-225 N203Q) above, with Q65S counted along it

HOXC10 [22] = biological target: HOXC10 (Homo sapiens, UniProt Q9NYD6 254-340)
Sequence of HOXC10 (Homo sapiens, UniProt Q9NYD6 254-340) (Q9NYD6 254-340): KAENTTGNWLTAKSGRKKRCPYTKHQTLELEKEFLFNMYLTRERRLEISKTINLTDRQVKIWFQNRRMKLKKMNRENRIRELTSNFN

HOXC10 [23] = biological target: HOXC10 (Homo sapiens, UniProt Q9NYD6 254-340, K271E)
Sequence of HOXC10 (Homo sapiens, UniProt Q9NYD6 254-340, K271E) (Q9NYD6 254-340 K271E): as the sequence (Q9NYD6 254-340) above, with K18E counted along it

NKX3-2 [24] = biological target: NKX3-2 (Homo sapiens, UniProt P78367 192-278, P234S)
Sequence of NKX3-2 (Homo sapiens, UniProt P78367 192-278, P234S) (P78367 192-278 P234S): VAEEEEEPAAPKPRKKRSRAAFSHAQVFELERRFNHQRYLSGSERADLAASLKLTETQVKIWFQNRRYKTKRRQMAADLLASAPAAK

NKX3-2 [25] = biological target: NKX3-2 (Homo sapiens, UniProt P78367 192-278)
Sequence of NKX3-2 (Homo sapiens, UniProt P78367 192-278) (P78367 192-278): as the sequence (P78367 192-278 P234S) above, with S43P counted along it

HOXB9 [26] = biological target: HOXB9 (Homo sapiens, UniProt P17482 171-250)
Sequence of HOXB9 (Homo sapiens, UniProt P17482 171-250) (P17482 171-250): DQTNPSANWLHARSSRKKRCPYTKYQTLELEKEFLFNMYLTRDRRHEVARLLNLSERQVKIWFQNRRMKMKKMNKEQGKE

HOXB9 [27] = biological target: HOXB9 (Homo sapiens, UniProt P17482 171-250, R186Q)
Sequence of HOXB9 (Homo sapiens, UniProt P17482 171-250, R186Q) (P17482 171-250 R186Q): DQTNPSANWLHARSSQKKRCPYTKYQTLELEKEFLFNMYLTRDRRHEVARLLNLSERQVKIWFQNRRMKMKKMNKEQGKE

HOXC9 [28] = biological target: HOXC9 (Homo sapiens, UniProt P31274 178-260, K195R)
Sequence of HOXC9 (Homo sapiens, UniProt P31274 178-260, K195R) (P31274 178-260 K195R): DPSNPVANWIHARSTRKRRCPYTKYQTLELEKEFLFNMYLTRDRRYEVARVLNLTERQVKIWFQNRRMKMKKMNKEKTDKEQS

HOXC9 [29] = biological target: HOXC9 (Homo sapiens, UniProt P31274 178-260)
Sequence of HOXC9 (Homo sapiens, UniProt P31274 178-260) (P31274 178-260): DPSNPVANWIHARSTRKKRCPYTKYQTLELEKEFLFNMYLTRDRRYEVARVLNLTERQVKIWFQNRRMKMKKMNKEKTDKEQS

HOXC9 [30] = biological target: HOXC9 (Homo sapiens, UniProt P31274 178-260, R193K)
Sequence of HOXC9 (Homo sapiens, UniProt P31274 178-260, R193K) (P31274 178-260 R193K): as the sequence (P31274 178-260) above, with R16K counted along it

HOXC9 [31] = biological target: HOXC9 (Homo sapiens, UniProt P31274 178-260, R222W)
Sequence of HOXC9 (Homo sapiens, UniProt P31274 178-260, R222W) (P31274 178-260 R222W): as the sequence (P31274 178-260) above, with R45W counted along it

Sequence of SHOX (Homo sapiens, UniProt O15266 103-189) (O15266 103-189): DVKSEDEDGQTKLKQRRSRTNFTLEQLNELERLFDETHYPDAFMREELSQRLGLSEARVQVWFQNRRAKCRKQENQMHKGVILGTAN
Sequence of SHOX (Homo sapiens, UniProt O15266 103-189, R173C) (O15266 103-189 R173C): as the sequence (O15266 103-189) above, with R71C counted along it
Sequence of PRRX1 (Homo sapiens, UniProt P54821 80-166) (P54821 80-166): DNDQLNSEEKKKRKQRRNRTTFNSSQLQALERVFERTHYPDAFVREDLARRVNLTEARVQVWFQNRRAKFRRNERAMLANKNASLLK
Sequence of PRRX1 (Homo sapiens, UniProt P54821 80-166, F113S) (P54821 80-166 F113S): as the sequence (P54821 80-166) above, with F34S counted along it

Sequence: CGAACCGC
- binding signal (SHOX [1]): 7.29 upbm affinity estimate (log intensity, higher = more binding, comparable within an allelic series)
- binding signal (PRRX1 [2]): 9.29 upbm affinity estimate (log intensity, higher = more binding, comparable within an allelic series)
- binding signal (SHOX [3]): 7.2 upbm affinity estimate (log intensity, higher = more binding, comparable within an allelic series)
- binding signal (PRRX1 [4]): 9.38 upbm affinity estimate (log intensity, higher = more binding, comparable within an allelic series)

Sequence: GCAAATTA
- binding signal (SHOX [1]): 11.6 upbm affinity estimate (log intensity, higher = more binding, comparable within an allelic series)
- binding signal (PAX4 [5]): 11.6 upbm affinity estimate (log intensity, higher = more binding, comparable within an allelic series)
- binding signal (PAX4 [6]): 12.1 upbm affinity estimate (log intensity, higher = more binding, comparable within an allelic series)
- binding signal (ALX1 [7]): 11.2 upbm affinity estimate (log intensity, higher = more binding, comparable within an allelic series)
- binding signal (PAX4 [8]): 11.9 upbm affinity estimate (log intensity, higher = more binding, comparable within an allelic series)
- binding signal (SHOX [3]): 8.89 upbm affinity estimate (log intensity, higher = more binding, comparable within an allelic series)
- binding signal (ALX1 [9]): 10.8 upbm affinity estimate (log intensity, higher = more binding, comparable within an allelic series)
- binding signal (PAX4 [10]): 10.3 upbm affinity estimate (log intensity, higher = more binding, comparable within an allelic series)
- binding signal (PAX4 [11]): 10.8 upbm affinity estimate (log intensity, higher = more binding, comparable within an allelic series)
- binding signal (PAX4 [12]): 10.8 upbm affinity estimate (log intensity, higher = more binding, comparable within an allelic series)
- binding signal (ALX1 [13]): 12 upbm affinity estimate (log intensity, higher = more binding, comparable within an allelic series)

Sequence: CGGGGGGC
- binding signal (SHOX [1]): 7.33 upbm affinity estimate (log intensity, higher = more binding, comparable within an allelic series)
- binding signal (PAX4 [5]): 9.22 upbm affinity estimate (log intensity, higher = more binding, comparable within an allelic series)
- binding signal (PAX4 [6]): 9.41 upbm affinity estimate (log intensity, higher = more binding, comparable within an allelic series)
- binding signal (MSX2 [14]): 9.61 upbm affinity estimate (log intensity, higher = more binding, comparable within an allelic series)
- binding signal (PAX4 [8]): 9.12 upbm affinity estimate (log intensity, higher = more binding, comparable within an allelic series)
- binding signal (SHOX [3]): 7 upbm affinity estimate (log intensity, higher = more binding, comparable within an allelic series)
- binding signal (PAX4 [10]): 8.99 upbm affinity estimate (log intensity, higher = more binding, comparable within an allelic series)
- binding signal (MSX2 [15]): 9.76 upbm affinity estimate (log intensity, higher = more binding, comparable within an allelic series)
- binding signal (PAX4 [11]): 9.11 upbm affinity estimate (log intensity, higher = more binding, comparable within an allelic series)
- binding signal (MSX2 [16]): 9.77 upbm affinity estimate (log intensity, higher = more binding, comparable within an allelic series)
- binding signal (PAX4 [12]): 9.12 upbm affinity estimate (log intensity, higher = more binding, comparable within an allelic series)

Sequence: AATTAGAG
- binding signal (SHOX [1]): 11.6 upbm affinity estimate (log intensity, higher = more binding, comparable within an allelic series)
- binding signal (PAX4 [5]): 11.7 upbm affinity estimate (log intensity, higher = more binding, comparable within an allelic series)
- binding signal (PAX4 [6]): 12.2 upbm affinity estimate (log intensity, higher = more binding, comparable within an allelic series)
- binding signal (MSX2 [14]): 12.1 upbm affinity estimate (log intensity, higher = more binding, comparable within an allelic series)
- binding signal (PAX4 [8]): 12 upbm affinity estimate (log intensity, higher = more binding, comparable within an allelic series)
- binding signal (SHOX [3]): 9.13 upbm affinity estimate (log intensity, higher = more binding, comparable within an allelic series)
- binding signal (PAX4 [10]): 10.4 upbm affinity estimate (log intensity, higher = more binding, comparable within an allelic series)
- binding signal (MSX2 [15]): 13.3 upbm affinity estimate (log intensity, higher = more binding, comparable within an allelic series)
- binding signal (PAX4 [11]): 10.9 upbm affinity estimate (log intensity, higher = more binding, comparable within an allelic series)
- binding signal (MSX2 [16]): 13.1 upbm affinity estimate (log intensity, higher = more binding, comparable within an allelic series)
- binding signal (PAX4 [12]): 10.8 upbm affinity estimate (log intensity, higher = more binding, comparable within an allelic series)

Sequence: ACAAATTA
- binding signal (SHOX [1]): 11.4 upbm affinity estimate (log intensity, higher = more binding, comparable within an allelic series)
- binding signal (PAX4 [5]): 11.7 upbm affinity estimate (log intensity, higher = more binding, comparable within an allelic series)
- binding signal (PAX4 [6]): 12.3 upbm affinity estimate (log intensity, higher = more binding, comparable within an allelic series)
- binding signal (MSX2 [14]): 12 upbm affinity estimate (log intensity, higher = more binding, comparable within an allelic series)
- binding signal (ALX1 [7]): 11.3 upbm affinity estimate (log intensity, higher = more binding, comparable within an allelic series)
- binding signal (ALX3 [17]): 8.4 upbm affinity estimate (log intensity, higher = more binding, comparable within an allelic series)
- binding signal (PAX4 [8]): 12.2 upbm affinity estimate (log intensity, higher = more binding, comparable within an allelic series)
- binding signal (SHOX [3]): 9.08 upbm affinity estimate (log intensity, higher = more binding, comparable within an allelic series)
- binding signal (ALX1 [9]): 10.9 upbm affinity estimate (log intensity, higher = more binding, comparable within an allelic series)
- binding signal (PAX4 [10]): 10.5 upbm affinity estimate (log intensity, higher = more binding, comparable within an allelic series)
- binding signal (MSX2 [15]): 13.3 upbm affinity estimate (log intensity, higher = more binding, comparable within an allelic series)
- binding signal (ALX3 [18]): 12.2 upbm affinity estimate (log intensity, higher = more binding, comparable within an allelic series)
- binding signal (PAX4 [11]): 11 upbm affinity estimate (log intensity, higher = more binding, comparable within an allelic series)
- binding signal (ALX3 [19]): 10.1 upbm affinity estimate (log intensity, higher = more binding, comparable within an allelic series)
- binding signal (ALX3 [20]): 9.54 upbm affinity estimate (log intensity, higher = more binding, comparable within an allelic series)
- binding signal (MSX2 [16]): 12.9 upbm affinity estimate (log intensity, higher = more binding, comparable within an allelic series)
- binding signal (PAX4 [12]): 11 upbm affinity estimate (log intensity, higher = more binding, comparable within an allelic series)
- binding signal (ALX1 [13]): 12 upbm affinity estimate (log intensity, higher = more binding, comparable within an allelic series)
- binding signal (ALX3 [21]): 8.51 upbm affinity estimate (log intensity, higher = more binding, comparable within an allelic series)

Sequence: ACGGGGCC
- binding signal (SHOX [1]): 7.07 upbm affinity estimate (log intensity, higher = more binding, comparable within an allelic series)
- binding signal (HOXC10 [22]): 10.1 upbm affinity estimate (log intensity, higher = more binding, comparable within an allelic series)
- binding signal (SHOX [3]): 7.17 upbm affinity estimate (log intensity, higher = more binding, comparable within an allelic series)
- binding signal (HOXC10 [23]): 10.1 upbm affinity estimate (log intensity, higher = more binding, comparable within an allelic series)
- binding signal (NKX3-2 [24]): 10.8 upbm affinity estimate (log intensity, higher = more binding, comparable within an allelic series)
- binding signal (NKX3-2 [25]): 10.8 upbm affinity estimate (log intensity, higher = more binding, comparable within an allelic series)

Sequence: GTACAATA
- binding signal (SHOX [1]): 8.08 upbm affinity estimate (log intensity, higher = more binding, comparable within an allelic series)
- binding signal (HOXB9 [26]): 9.8 upbm affinity estimate (log intensity, higher = more binding, comparable within an allelic series)
- binding signal (HOXB9 [27]): 9.79 upbm affinity estimate (log intensity, higher = more binding, comparable within an allelic series)

Sequence: CCCCCGGG
- binding signal (SHOX [1]): 6.93 upbm affinity estimate (log intensity, higher = more binding, comparable within an allelic series)
- binding signal (HOXC9 [28]): 9.28 upbm affinity estimate (log intensity, higher = more binding, comparable within an allelic series)
- binding signal (HOXC9 [29]): 9.39 upbm affinity estimate (log intensity, higher = more binding, comparable within an allelic series)
- binding signal (SHOX [3]): 6.97 upbm affinity estimate (log intensity, higher = more binding, comparable within an allelic series)
- binding signal (HOXC9 [30]): 9.25 upbm affinity estimate (log intensity, higher = more binding, comparable within an allelic series)
- binding signal (HOXC9 [31]): 9.53 upbm affinity estimate (log intensity, higher = more binding, comparable within an allelic series)

Sequence: GGCGCGAA
- binding signal (SHOX [1]): 7.15 upbm affinity estimate (log intensity, higher = more binding, comparable within an allelic series)
- binding signal (HOXC10 [22]): 10.1 upbm affinity estimate (log intensity, higher = more binding, comparable within an allelic series)
- binding signal (SHOX [3]): 7.19 upbm affinity estimate (log intensity, higher = more binding, comparable within an allelic series)
- binding signal (HOXC10 [23]): 10.1 upbm affinity estimate (log intensity, higher = more binding, comparable within an allelic series)

Sequence: GCCTGCCC
- binding signal (SHOX [1]): 7.04 upbm affinity estimate (log intensity, higher = more binding, comparable within an allelic series)
- binding signal (HOXC10 [22]): 10.1 upbm affinity estimate (log intensity, higher = more binding, comparable within an allelic series)
- binding signal (ALX1 [7]): 6.56 upbm affinity estimate (log intensity, higher = more binding, comparable within an allelic series)
- binding signal (ALX3 [17]): 7.64 upbm affinity estimate (log intensity, higher = more binding, comparable within an allelic series)
- binding signal (SHOX [3]): 7.13 upbm affinity estimate (log intensity, higher = more binding, comparable within an allelic series)
- binding signal (ALX1 [9]): 6.58 upbm affinity estimate (log intensity, higher = more binding, comparable within an allelic series)
- binding signal (HOXC10 [23]): 10 upbm affinity estimate (log intensity, higher = more binding, comparable within an allelic series)
- binding signal (ALX3 [18]): 7.67 upbm affinity estimate (log intensity, higher = more binding, comparable within an allelic series)
- binding signal (ALX3 [19]): 7.69 upbm affinity estimate (log intensity, higher = more binding, comparable within an allelic series)
- binding signal (ALX3 [20]): 7.69 upbm affinity estimate (log intensity, higher = more binding, comparable within an allelic series)
- binding signal (ALX1 [13]): 6.62 upbm affinity estimate (log intensity, higher = more binding, comparable within an allelic series)
- binding signal (ALX3 [21]): 7.72 upbm affinity estimate (log intensity, higher = more binding, comparable within an allelic series)
